Data reported in the supplement of paper PMC11417369.
The full ranking holds about 25,000 sequences; the median of “ln(normalized median fluorescence intensity)” is about 7.1, and the highest 2% start at about 10. Only a selection was taken, and the highest values are over-represented in it overall.

Tested on: PfSIP2 AP2 domain 1 (GST-tagged)
Experiment: gcPBM binding intensity (ln(normalized median fluorescence intensity)); higher = stronger DNA binding
How it was run: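 GST-fused DNA-binding domains of P. falciparum, expressed in E. coli, were applied at about 25 μg on average for 1 h to an Agilent 4 × 180k array of primer-extended double-stranded 36-bp intergenic genomic probes and negative controls. Binding intensity is the highest Masliner-normalised natural-log median intensity across replicate spots of either probe orientation, measured with Alexa488 anti-GST antibody and a 488 nm scan.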

Sequence	gcPBM binding intensity (ln)
TATAATTTATTAAGGGGTACATATATTTCATGATAA [XGTACX_site5141]	7.19
AACAACAACTAATATGCACACATTTAAAAACAAAAT [CACACA_site2440]	7.5
ACTGCGTTTTTACACGCGCACTGCAATGAACAATAT	8.05
CAATTATTGTAATGCATGCACTGAATATAAAAAGAA	9.18
ATTTTGTTATGAAACACACACATATAAATATAAATA [CACACA_site7679]	7.26
AATTTTTTTTTTTTTTTTTCTTTTGTAATAAACCAT [XGTACX_negctrl_site334]	6.92
TATATACTCAGACATACACACAAATAAAAAAACACC [CACACA_site5820]	8.07
AATATTTTTTTTTAAACATGCATATTTGCATTACCC [TGCATGCA_site437]	6.99
AAAAAAAATTATGAAGTGCATTAGTGAATTTGATTG	9.16
GTATATAATTTATGTGCACACACTCCTATTTTTAGC [CACACA_site49]	8.89
CATGAGGTATAAAAGGTGCAAATTAATGAGAACATT	11.1
TATAAGGCAATAATAGTGCACTAAGATATATAATGA	10.6
ATCTAATATATATTCTGTACGTAATTAAAACCACAA [XGTACX_site3152]	7.54
ATTTAATTCGTACATACACACGCACATATATATATA [CACACA_site8415]	8.85
ATCACAAAATGGAATGTTCTATGATATATATGTATA [XGTACX_negctrl_site460]	7.02
TAGAATGTATGTAGTGCACACCTCTATAATATATTA [CACACA_site1873]	10.7
CTATAATATTAGTGCACACACAAAAATGTACTAAAC [CACACA_site6442]	11.3
TATATATATATGTGCACACATATATAATATGTATAA [CACACA_site715]	9.37
AAGTGTATATAAAAATGTACATATTTCGATTTAAAT [XGTACX_site4161]	7.11
TTTTTTTTTTTTTTATGTACACATCTAAAAAAAAGG [XGTACX_site2067]	7.43

Sequence	gcPBM binding intensity (ln)
ATGAAATTTATATCATGTACATACAAGAGAAAAAAA [XGTACX_site3326]	7
ATATTTAAAGAATAAGTGCAAAATGTAATTAATTTT [GTGCAC_site9901]	7.91
GTTACTGCATACATAACACACATATTCAAAACCCAT [CACACA_site5856]	7.13
TACATGCTTATTTTAACACACAAATGGTAGTAATAA [CACACA_site766]	6.93
TATATATTATGACCACCACACACCTATACACATAAC [CACACA_site8773]	7.3
AAAAAAAAAAACAATACATGCATAATATTAATAAAA [TGCATGCA_site913]	6.96
AACATACGACAATACGCACACATATAAGTACATATT [CACACA_site8584]	7.13
TGATTCTTTTGTATCACACACACTTAGTTTAATTTT [CACACA_site2404]	6.85
AACTATTTTATTATATGTACTTACGAATTTATAAAA [XGTACX_site5262]	7.04
TATGGAATAAATTTATCCATACATCTTATAACATAT [XGTACX_negctrl_site500]	6.78
TAGCTGTTCAAAAAATGTACATATATAATATATATA [XGTACX_site5842]	7.49
ATTATATAACAAAATAGTACATATATTTATTACATC [XGTACX_site336]	6.99
ATTTTTTTTTTTTTATGTACATATAGGTGCAAATCA [XGTACX_site6748]	11.4
AATAATATATGGTGTACACAAAAGTATAAATAATTT [CACACA_site5338]	7.15
ATATTATATATATAGGTGCGAGTATTTTATAAATAT [GTGCAC_site9889]	9.06
ATTTATATTAAAAGTGTGCACTTTTTTTTTTTTTTT	10.1
TAATATATATGTATGGCACACACGGATAAATATATA [CACACA_site930]	7.04
TTCTATTTGTAAAATTGTACAAAATAAATAACAAAA [XGTACX_site1007]	7.04
TATATAATATAATTGACATGCAACCATTTTCGTGAA [TGCATGCA_site458]	6.84
TTGGGTGCATATATTTGTACACATTATTTCTATTTT [XGTACX_site3688]	12

Sequence	gcPBM binding intensity (ln)
AACATACCCATATACACACACACATAAATACAGATA [CACACA_site4744]	7.3
TTTTATTTATCTAATTGTACTCATTCTTTTTTGATG [XGTACX_site2876]	6.88
TACCATAATCAATGCACACATAACAAAATATTATTA [CACACA_site2722]	7.33
TTTTTTTTTATAAATACACACGTACGGGTGCATAAC [CACACA_site8444]	11.3
TAAAATAATATTTATGTGCACATATAATTATTAATT	8.71
TAAAATATTATAAAATGTACAAAACATATAAATATA [XGTACX_site5315]	6.8
ACAATAAAGAACAGTATGCACTTTTATGCATGCGTA	8.94
CCCTATATAAATAGCTGTACATTTGAACATGTTCAG [XGTACX_site2187]	6.97
TTTTGTTTTTAGTTTATACACACCATATTAATATAA [CACACA_site3102]	7.27
CATATAAATAGACACACACACACATATAAATAAATA [CACACA_site7156]	7.23
TTTTTATTAATAGATATAAATATATAATATGAATGT [TGCATGCA_negctrl_site309]	7.04
ATATATTTTATATGTGTGCACTATATATATATATAT	10.2
GTAGTGGTTGAATATACACACATATATAAATAAATA [CACACA_site7282]	7
TTATTTTATTTTTGTGCACACTGATAAATTGAAAAG [CACACA_site2949]	10.2
TCCTTATTTATATAATGTACTTTTTTTTTTCATTTT [XGTACX_site4275]	6.92
TTATAATATGGATACACACACATATATAAATATATA [CACACA_site5314]	6.98
AAAAAAAAAATTTAGGTGCATACAAATAAATTATAT [GTGCAC_site9521]	9.85
TATAATATTTGGTGCACACAAATTAACAACTGTTTA [CACACA_site3742]	11.7
AAATAAGAAAATCATAGTACATAGGAATAGAAGAAC [XGTACX_site3135]	7.59
